For 38 molecules, growth results are on record in PubChem BioAssay (NCI).

SMILES strings stand for the structures. The panel holds about 83,000 compounds, 20% with a hit somewhere; the sample as a whole holds those more often.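 Treatment: one concentration, 48 hours, 96-well format. Scoring: percent growth, with anything below 10 considered active.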 A number with no mark means an inactive call. Active and inactive are the calls of the source.

The subject of this assay is TK-10 renal. Nature of the assay: NCI-60 one-dose screen, 48 h (100 = growth as untreated, 0 = no growth, -100 = all killed). To be noted: 10 µM unless noted.
For the molecule `N#C/C(C(=O)c1ccccc1)=C1/C(=O)Nc2ccc(F)cc21`, the growth is 122%. With `C=C(C)[C@@H]1CC[C@]2(C(=O)NCCCN)CC[C@]3(C)[C@H](CC[C@@H]4[C@@]5(C)CC[C@H](O)C(C)(C)[C@@H]5CC[C@]43C)[C@@H]12`, the growth was -32.2% [100 µM] (active). For `O=C1/C(=C\c2cn(CC(O)CN3CCCCC3)c3ccccc23)c2ccccc2N1c1c(Cl)cccc1Cl` (stereo not drawn), the growth was -75.9% (active). As to `COc1ccc(OC)c([N+](=O)[O-])c1C(=O)CNC(C)=O`, the growth is 105%.

As to `Nc1cccc2c1C(=O)c1cccc(NC(=O)c3ccccc3)c1C2=O`, the growth was 32.1%. Regarding `CCNc1cc2c(cc1Br)-c1ccccc1C2=O`, the growth is 104%. In the case of `CCOc1cccc2c(NC(C)CCCN(CC)CC)c(C)cnc12` (stereo not drawn) it was 101%; in that of `COc1cc(/C=C/C(=O)/C=C/c2ccc(-n3ccnc3C)cc2)ccc1O`, 88%. Take `COc1cc(-c2nc(SCCC(C)C)nc(Nc3ccccc3)c2C#N)cc(OC)c1OC`: the growth is 110%. `CN(C)C(=S)Sc1ccc([N+](=O)[O-])cc1[N+](=O)[O-]`: the growth is 67.8%. Then `Nc1ccc(Cl)c([N+](=O)[O-])c1`, with 103%; and `CCCCCCCCCCCCNC(=S)N/N=C/c1ccccc1O`, with 128%. In the case of `CC1(C)CC[C@]2(C(=O)OC(=O)[C@]34CCC(C)(C)C[C@@H]3C3=CC[C@@H]5[C@@]6(C)CCC(=O)C(C)(C)[C@@H]6CC[C@@]5(C)[C@]3(C)CC4)CC[C@]3(C)C(=CC[C@@H]4[C@@]5(C)CCC(=O)C(C)(C)[C@@H]5CC[C@]43C)[C@H]2C1` it was 95.3% [100 µM]; in that of `COc1cccc(-c2[nH]c(=S)ncc2C(=O)c2ccccc2)c1`, 100%; in that of `O=C(N=c1n(-c2ccccc2)nc2n1CCN2C1=NCCN1C(=O)c1ccc(Cl)cc1)c1ccc(Cl)cc1`, 74.6%.

On to `COc1cc2c(=O)[nH]c3cc([N+](=O)[O-])ccc3c2cc1[N+](=O)[O-]`, for which the growth is 52.1%. Take `NC(=O)CC1C=CCC1` (stereo not drawn): the growth was 89.2%. Then `O=C(Nc1cccc2ccccc12)c1cc2ccccc2cc1O`, with 34.4%; and `Cc1ccc(N)c(O)c1`, with 158%; and `CCOC(=O)CCC[P+](c1ccccc1)(c1ccccc1)c1ccccc1`, with 95.9%. `CCN(CC)c1cc(N)c(Cc2c(N)cc(N(CC)CC)cc2Cl)c(Cl)c1`: the growth was 82.1%.

Consider `CSc1nc(N)c(N=Nc2ccc(S(=O)(=O)Nc3nnc(C)s3)cc2)c(=O)[nH]1`, for which the growth is 108%. `CC1(C)C(=O)/C(=C\c2cccnc2)C[C@]2(C)[C@H]3CC[C@@H]4[C@H]5[C@H](C(=O)/C=C/c6cccnc6)CC[C@]5(C(=O)O)CC[C@@]4(C)[C@]3(C)CC[C@@H]12`: the growth is -89.5% [100 µM] (active). With `N#CCCc1c[nH]c2ccccc12`, the growth was 104%. Then `C[C@@H]1C[C@H]2C(=O)O[C@@H](C)[C@H](NC(=O)[C@H](Cc3cc(F)cc(F)c3)NC(=O)Nc3ccc(C4CC4)cc3F)C(=O)N3CCC[C@H]3C(=O)N3CCCC[C@H]3C(=O)N[C@@H](C)C(=O)N2C1`, with 38.4%; and `CCN(CC)CCCC(C)Nc1c2ccc(C)cc2nc2ccc(OC)cc12` (stereo not drawn), with 15.4%; and `C#CCNC(=O)CC[C@]1(C)[C@H]2CC[C@@H]3[C@@H]([C@@](C)(O)CCC=C(C)C)CC[C@@]3(C)[C@]2(C)CC[C@H]1C(=C)C`, with 70.5% [100 µM]. As to `CC1(C)CC[C@]2(C(=O)O)CC[C@]3(C)C(=CC[C@@H]4[C@@]5(C)C/C(=C/c6ccco6)C(=O)C(C)(C)[C@@H]5CC[C@]43C)[C@@H]2C1`, the growth is -19.1% [100 µM] (active). In the case of `C=C(C)[C@@H]1CC[C@]2(C(=O)O)CC[C@]3(C)[C@H](CC[C@@H]4[C@@]5(C)C/C(=C/c6ccco6)C(=O)C(C)(C)[C@@H]5CC[C@]43C)[C@@H]12` it was -58.5% [100 µM] (active). In the case of `C[n+]1cccc(NC(=O)c2ccc3ccc4ccc(C(=O)Nc5ccc[n+](C)c5)nc4c3n2)c1` it was 94.2%; in that of `Cc1ccc(S(=O)(=O)N/N=C2\CC3CCC2(C)C3(C)C)cc1` (stereo not drawn), 137%; in that of `CCOC(=O)c1nn(C2CCCCO2)c2ccc(NC(=O)Cn3nnc4ccccc43)cc12` (stereo not drawn), 117%. For `Cn1cc(-c2nnc(-c3cn(C)c4ncc(Br)cc34)o2)c2ccccc21`, the growth was 114%.

Turning to `O=C(Nc1ccc(Oc2ccc(F)cc2)c(Cl)c1)c1cccnn1`, the growth is 64.4%. Consider `Cc1ccc2c(n1)C(=O)C(Cl)=C(Nc1ccc(N3CCN(C)CC3)cc1)C2=O`, for which the growth is 100%. As for `c1cc2ccc1CNCCN1CCNCc3ccc(cc3)Oc3ccc(cc3)CNCCN(CCNCc3ccc(cc3)O2)CCNCc2ccc(cc2)Oc2ccc(cc2)CNCC1`, the growth was 29.4%. As for `Cc1ccc(-c2cn(C/C=C3\C=CN(S(=O)(=O)c4ccccc4)CC3)nn2)cc1`, the growth was 115%. In the case of `CCCCCCCCN(CCCCCCCC)CC(O)c1ccc(Cl)c(C)c1Cl` (stereo not drawn) it was 94.6%.
